Most compounds without a hit are left out; they make up all but 1.5% or so of the library.
CRFBP-R2 block: antagonists of CRF-binding protein/CRF-R2 receptor complex | inhibition, % at 11.8 µM | HEK293 CRF-R2/CRF-BP, CRF-induced calcium fluorescence | AID 588475 | 0.59% of 350,000 active;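 active means inhibition of the ligand-induced calcium signal above about 50% at the single tested concentration, limit read from the data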
NTR1 ag: activates human neurotensin receptor 1 | NTR1-U2OS beta-arrestin-GFP spot imaging, agonist mode | P30989 | activation, % at 20 µM | 0.17% of 330,000 active;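 active means activation at or above 40% of the spot to cytoplasm intensity ratio, with at least 20 cells analyzed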;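 further: 0% = DMSO without peptide and 100% = 100 nM NTR1 peptide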
Target sequence (P30989 whole entry, looked up): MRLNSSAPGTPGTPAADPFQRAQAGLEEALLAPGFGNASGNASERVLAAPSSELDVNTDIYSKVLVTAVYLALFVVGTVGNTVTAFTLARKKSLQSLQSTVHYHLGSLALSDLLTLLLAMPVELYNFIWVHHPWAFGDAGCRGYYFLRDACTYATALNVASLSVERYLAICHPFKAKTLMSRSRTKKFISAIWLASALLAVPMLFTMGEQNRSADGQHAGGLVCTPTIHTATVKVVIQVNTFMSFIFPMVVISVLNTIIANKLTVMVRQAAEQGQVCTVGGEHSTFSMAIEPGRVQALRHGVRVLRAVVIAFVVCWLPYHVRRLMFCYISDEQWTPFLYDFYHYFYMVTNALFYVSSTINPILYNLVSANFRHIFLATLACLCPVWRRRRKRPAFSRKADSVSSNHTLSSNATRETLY
V-ATPase pH: yeast V-ATPase proton transport regulation by pHLuorin. S. cerevisiae, pHLuorin cytosolic pH fluorescence. 0.37% of 350,000 active. AID 504577. response, % at 10 µM; in the data active means response mostly above about 7.3%, no sharp cut-off; inactive means mostly below about 5.4%; further: actives read high
CRFBP-R2 agonist: CRF-BP/CRF-R2 complex agonism. HEK293 CRF-R2/CRF-BP, calcium dye fluorescence (FLIPR); percent of saturating CRF peptide response. activation, % at 13.2 µM. 0.46% of 350,000 active. AID 588473;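 active means activation of at least 50%, plus an integration ratio under a set limit after plate pattern correction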;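 further: plate controls were neutral control wells without compound for no effect and CRF at EC100 for full effect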
An asterisk follows results filed as active; · = not tested or not shown.

SMILES | CRFBP-R2 block | NTR1 ag | V-ATPase pH | CRFBP-R2 agonist
COc1ccc(C(=O)OCCN2CCN(C3=NS(=O)(=O)c4ccccc43)CC2)cc1OC | 0 | 0 | -7 | -1
CCC(CC)N1CCN(S(=O)(=O)c2ccc(OC)cc2)CC1 | 0 | 0 | 2 | 0
N#Cc1c(-c2ccccc2)cc(-c2ccccc2)nc1SCC(=O)NCC(=O)O | -13 | 1 | 0 | 72*
Cc1onc(-c2ccccc2)c1C(=O)NNC(=O)c1ccccc1 | 4 | -1 | -1 | 0
Cc1ccc(S(=O)(=O)Nc2ccc3cc([N+](=O)[O-])ccc3c2[N+](=O)[O-])cc1 | 81* | · | 0 | 6
Cc1cc(NC(=O)CN2CCc3ccccc3C2)nc2c1c(=O)oc1ccccc12 | 0 | 2 | 1 | 1
Cn1c(SCC(=O)N/N=C/c2cc([N+](=O)[O-])ccc2O)nnc1-c1ccccc1 | -43 | 0 | 0 | 62*
CC1CCCCN1C(C(=O)O)c1ccccc1 (stereo unspecified) | 65* | -1 | 1 | -1
C=CCOc1ccc(/C=C2\SC(=S)N(NS(=O)(=O)c3ccccc3)C2=O)cc1 | 53* | 4 | -1 | 1
Nc1ccccc1-n1c(=O)n(Cc2ccccc2F)c(=O)c2[nH]cnc21 | -13 | 3 | 3 | 4
COc1ccc2no[n+]([O-])c2c1 | · | 2 | · | ·
O=C1CC(c2ccc(Cl)cc2)SC(N(c2ccccc2)c2ccccc2)=N1 (stereo unspecified) | 114* | 14 | -1 | 0
O=C1CC(NS(=O)(=O)c2cccnc2)CN1c1ccc(Cl)cc1 (stereo unspecified) | -6 | 1 | -3 | 1
COc1ccc(CCNC(=O)C(=O)NCC2OCCN2S(=O)(=O)c2ccc(OC)cc2)cc1 (stereo unspecified) | 64* | 0 | -4 | -7
COc1ccc(NC(=O)c2ccccc2-c2ccccc2)cc1 | -5 | 1 | 0 | -1
CCOCCCN(Cc1cc2cc(C)cc(C)c2[nH]c1=O)C(=O)N(CC)CC | 52* | 6 | -2 | -1
COc1ccc(S(=O)(=O)NNC(=O)c2csc(-n3nc(C)cc3C(F)(F)F)n2)cc1 | 61* | -1 | 0 | -4
CCCCNC(=O)Cc1coc2ccc3ccccc3c12 | 5 | 6 | 0 | -2
O=C(O)c1ccc(-n2ncc3c2/C(=C/c2cccc([N+](=O)[O-])c2)CC3)cc1 | 73* | -1 | -2 | -6
Cc1ccc(S(=O)(=O)N2[C@@H](c3ccc(Cl)cc3)C(C(=O)O)=CC[C@H]2c2ccc(C(C)C)cc2)cc1 | 14 | 6 | 3 | -2
Cn1nccc1C(=O)OCC(=O)Nc1cccc(Cl)c1 | -8 | -1 | 4 | 4
COc1ccc(NC(=O)CN(C)C(=O)c2cccc(S(=O)(=O)N3CCN(c4ccc(F)cc4)CC3)c2)cc1 | 79* | · | -1 | 0
O=C1CC(c2ccccc2)Sc2nc(-c3ccccc3)c(-c3ccccc3)n21 (stereo unspecified) | -12 | 3 | -1 | -1
O=C1c2ccccc2S(=O)(=O)c2cc(C(=O)N(c3ccccn3)c3ccccn3)ccc21 | -58 | 6 | -2 | 173*
CC1(c2ccc(OC(F)F)cc2)NC(=O)N(/N=C/c2c(O)ccc3ccccc23)C1=O (stereo unspecified) | -122 | 5 | 2 | 87*
SMILES | CRFBP-R2 block | NTR1 ag | V-ATPase pH | CRFBP-R2 agonist
CC(C)C[C@H](NC(=O)c1nc[nH]c1C(=O)N[C@@H](CC(C)C)C(=O)OC(C)(C)C)C(=O)OC(C)(C)C | 13 | 27 | -7 | 4
Cc1ccc2nc(N3C(=O)C(O)=C(C(=O)c4ccc(C)o4)C3c3cccc(O)c3)sc2c1 (stereo unspecified) | 96* | 1 | -1 | 11
CCC1OC(=O)C(C)C(OC2C[C@@](C)(OC)C(O)C(C)O2)C(C)C(O[C@@H]2OC(C)CC(N(C)C)C2O)[C@](C)(O)CC(C)C(=NOCOCCOC)C(C)C(O)[C@]1(C)O (stereo partly specified) | 89* | 4 | -4 | -1
COc1ccc(OC)c(S(=O)(=O)N2CCc3ccccc32)c1 | -4 | -3 | 0 | 1
Cc1sc2ncnc(N3CCN(Cc4ccccc4)CC3)c2c1-c1ccccc1 | -7 | 17 | 1 | -1
CC(SCc1ccccc1)C(=O)Nc1ccc(F)cc1 (stereo unspecified) | 11 | 1 | -3 | -2
Cc1ccc(-n2cccc2/C=C2/C(=N)N3C(=NC2=O)SN=C3S(C)(=O)=O)cc1Cl | 50* | · | 5 | 1
O=C(Nc1ccc(N2CCN(c3ccccc3)CC2)c(F)c1)C1CC1 | 58* | 0 | 4 | 1
O=C(C1CCN(C2CCN(CC3CC=CCC3)CC2)CC1)N1CCOCC1 (stereo unspecified) | 86* | -1 | 1 | 1
CC(/C=N/Nc1nc(C)cc(C)n1)=C\c1ccc(C(C)C)cc1 | 61* | 1 | -2 | -2
CC1CC1c1ccc(/C=C(\C#N)C(=O)Nc2cccc(Cl)c2Cl)o1 (stereo unspecified) | -75 | 3 | -4 | 59*
Oc1ccccc1C=NN=Cc1c(O)ccc2ccccc12 | -116 | · | 2 | 144*
Cc1cc(NC(=O)CSCC(=O)Nc2nc3ccccc3[nH]2)no1 | 2 | -1 | 0 | 0
O=C(Nc1ccc(N2CCCCC2)cc1)c1cccnc1 | -3 | -2 | -2 | 0
Cc1nn(-c2ccccc2)c(NC(=O)c2cccs2)c(-c2ccccc2Cl)c1=O | 111* | 0 | 3 | 3
CC(C)c1ccc(N(C(=O)c2ccco2)C(C(=O)NC2CCCC2)c2ccncc2)cc1 (stereo unspecified) | -4 | 3 | 14* | 0
O=C(c1ccccc1)N1CCC(=O)N(C(CO)Cc2ccccc2)CC1 (stereo unspecified) | 3 | 2 | -1 | 0
Cc1ccc2oc(=O)c(/C=C(\O)c3sc(C)nc3C)nc2c1 | -106 | 4 | -4 | 123*
Nc1ccc(-c2nc3ccc(N)cc3[nH]2)cc1 | 14 | 1 | -4 | 0
Cc1ccccc1OCC(=O)NC1=NCCS1 | -16 | 2 | 17* | 1
Clc1ccc2nc3c4ccccc4cnn3c2c1 | -7 | 1 | 2 | -1
CC1=CC(C)(C(Cl)(Cl)Cl)C(C)=CC1=NO (stereo unspecified) | 57* | · | -1 | 0
CCN(c1ccc(NS(=O)(=O)c2cc(Cl)ccc2Cl)cc1)C(C)C | 55* | 5 | 5 | -4
CCc1cccc(CC)c1N1C(=O)C2=C(SCCCS2)C1=O | -127 | · | 2 | 137*
Cc1ccc(C(C)(C)C)cc1S(=O)(=O)Nc1nc2ccccc2nc1Cl | 64* | 6 | 4 | 12
SMILES | CRFBP-R2 block | NTR1 ag | V-ATPase pH | CRFBP-R2 agonist
O=C(c1cc2nc(-c3ccc(F)cc3)cc(C(F)(F)F)n2n1)N1CCOCC1 | 54* | 1 | 3 | 0
CSc1ccccc1C(=O)NCc1ccccc1C | 29 | -1 | -2 | 0
COc1ccc2[nH]cc(C(=O)CN3CCN(C4CCCCC4)CC3)c2c1 | 13 | -2 | 2 | -1
Cc1cc(C(=O)O)cc(S(=O)(=O)Nc2ccccc2C(=O)NC2CC2)c1C | 14 | 1 | -4 | -2
Cc1ccc(NC(=O)c2ncn(CCCNCC3CCCO3)n2)cc1C (stereo unspecified) | 81* | · | -1 | -1
O=C(CCCc1ccccc1)Nc1ccc2c(c1)OCCO2 | -2 | 0 | 2 | 2
CCN1CCN(C(=O)C(N)Cc2ccccc2)CC1 (stereo unspecified) | -4 | 1 | 1 | 1
